Env fusion inh = inhibitors of HIV Env-mediated cell fusion | HeLa-JRFL Env/CEM21 cell fusion, luciferase | inhibition, % at 12.3 µM | 360,000 compounds, 1.1% hits;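 active = mean replicate inhibition score of at least 50 and every replicate individually at or above 50; inconclusive = only one of the two criteria met; inactive = mean below 50 and not all replicates reaching 50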
EWS-Fli inh = inhibitors of EWS/Fli oncoprotein transcriptional activity; A673 NR0B1-luciferase reporter, viability-normalised; inhibition, % at 12.6 µM; 350,000 compounds, 0.67% hits; AID 651661;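 active = mean inhibition of at least 50% after viability correction, with every replicate also passing that limit; inconclusive = mean reaches 50% but only one of two replicates passes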;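 also: firefly luciferase signal divided by Alamar Blue viability fluorescence both relative to DMSO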
CFTR F508del cor = correctors of CFTR F508del function in bronchial epithelial cells | CFBE cells, YFP halide quenching; stimulated with forskolin plus potentiator P3; % fluorescence drop versus neutral controls | activity (quench increase), % at 7.58 µM | 350,000 compounds, 0.36% hits;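 active = mean added fluorescence quench of at least 8% versus neutral control, with both replicates also reaching 8%; inconclusive = only one of the mean or replicate conditions met; inactive = mean below 8% and not both replicates reaching 8%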;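 also: cells transiently co-express mutant CFTR-F508del with the halide-sensitive YFP; corrector assay measuring rescue of mutant channel to the surface after 24 h compound exposure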
FXN GAA850 act = increases GAA850 frataxin promoter reporter activity. HEK293 lucGAA850 FXN promoter luciferase reporter, 24 h; percent of 10 µM SAHA response. activation, % at 6 µM. 360,000 compounds, 0.56% hits. AID 540364;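 active = activation above the average of all compounds screened plus 3 SD, cutoff fixed separately per campaign, cut at about 7.5% in these data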
PAX8 reporter = PAX8 transcriptional activity inhibition. RMG-I TPO-luciferase reporter, SteadyGlo, 24 h. inhibition, % at 12.6 µM. 360,000 compounds, 1.2% hits. AID 652154;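 active = mean replicate inhibition at least 60% with every replicate also reaching 60%; inconclusive = only one of the two criteria is met; inactive = mean below 60% and not all replicates reaching 60%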;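 also: luciferase light reporting Pax8 driven TPO promoter activity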
Each line names hits and unclear results; the compound was inactive in the other large screens; [ ] = another dose, or the depositor's remark. Hits are enriched below; roughly 2.5% of the tested compounds scored in any of these assays.

COc1ccc(Nc2nc(N3CCCC3)nc(N3CCOCC3)n2)cc1	none
CC1=C(C(=O)Nc2ccccn2)C(c2cn(C)nc2C)C2=C(CCCC2=O)N1 (stereo not drawn)	none
CCCC(=O)Nc1ccc2c(c1)C(=O)N(C)[C@H]1CC[C@@H](CC(=O)O)O[C@@H]1CO2	none (no result: FXN GAA850 act)
Nc1nonc1C(=O)NCCNCc1ccccc1	none (no result: Env fusion inh, EWS-Fli inh, CFTR F508del cor, PAX8 reporter)
O=C(CSc1nc(O)cc(=O)n1-c1ccccc1)Nc1nc2ccccc2s1	Env fusion inh 66.6 (no result: CFTR F508del cor)
COc1ccc(S(=O)(=O)Nc2ccc3c(c2)C(=O)N([C@@H](C)CO)C[C@@H](C)[C@@H](CN(C)Cc2ccc(Oc4ccccc4)cc2)O3)cc1	none (no result: FXN GAA850 act)
Cc1cccc(-n2cc(-c3ccccc3)c3c(N4CCOCC4)ncnc32)c1	Env fusion inh inconclusive, PAX8 reporter 68
COc1ccc(CN(C)C[C@@H]2OCCCC[C@H](C)Oc3ccc(NC(=O)Nc4ccc(C(F)(F)F)cc4)cc3C(=O)N([C@@H](C)CO)C[C@H]2C)cc1	EWS-Fli inh 72, PAX8 reporter 87 (no result: FXN GAA850 act)
Cc1cccc(OCC(=O)Nc2cc(NC(=O)COc3cccc(C)c3C)cc(C(=O)O)c2)c1C	none
C[C@@]12C(=O)N(Cc3ccc(F)cc3)CC(=O)N1[C@H]1c3cc(Cl)ccc3OC[C@@H]1[C@@H]2c1ccccc1	Env fusion inh 77
O=C(NCc1ccccc1)[C@@H]1[C@@H](CO)[C@@H]2Cn3c(cccc3=O)[C@H]1N2C(=O)CC1CC1	none (no result: Env fusion inh, FXN GAA850 act)
COc1cc(C2c3cc4c(cc3C(O)C3COCC23)OCO4)cc(OC)c1OC (stereo not drawn)	none (no result: PAX8 reporter)
O=C(Nc1ccn(Cc2ccccc2F)n1)c1ccc(COc2ccc(Br)cc2)cc1	Env fusion inh 87 (no result: EWS-Fli inh, CFTR F508del cor, PAX8 reporter)
CCOc1ccc(Br)cc1C1=CC(=O)C[C@H](c2ccc(OC)cc2)C1	EWS-Fli inh 57
CCOC(=O)N1CCN(C(=O)C2CCC(=O)N(CCCN3CCCC3=O)C2)CC1 (stereo not drawn)	CFTR F508del cor 8.5 (no result: EWS-Fli inh)
O=C(Cn1ncc(Cl)c(Cl)c1=O)c1ccc(Cl)cc1	none (no result: EWS-Fli inh, CFTR F508del cor)
Cn1c(SCC(=O)N2CCN(c3ccccc3)CC2)nnc1-c1c[nH]c2ccccc12	none
CC(=O)N1CC2(C1)[C@H](c1ccc(-c3ccc(C#N)cc3)cc1)[C@@H](CO)N2C(=O)C1CC1	none (no result: Env fusion inh, FXN GAA850 act, PAX8 reporter)
Cc1ccc(C(=O)CSc2nc(C)cc(SCc3nnc(-c4ccccc4)o3)n2)cc1	Env fusion inh 62 (no result: EWS-Fli inh, CFTR F508del cor)
C[C@@H]1CN([C@H](C)CO)C(=O)c2c(c3ccccc3n2C)-c2ccccc2CO[C@@H]1CN(C)Cc1cccc(O)c1	none (no result: Env fusion inh, FXN GAA850 act)
CCn1c(C(=O)N2CCCC(C(=O)NCCCc3ccccc3)C2)cc2sccc21 (stereo not drawn)	Env fusion inh 66 (no result: EWS-Fli inh, CFTR F508del cor, PAX8 reporter)
CCCNC(=O)C[C@@H]1CC[C@@H]2[C@H](COC[C@H](O)CN2C(=O)C2CCOCC2)O1	none (no result: Env fusion inh, FXN GAA850 act)
COCCNC(=S)N(Cc1cc2cc(C)ccc2n2nnnc12)C1CCCC1	Env fusion inh 60
CCN(CC)S(=O)(=O)c1cccc(C(=O)Nc2nc3cc4c(cc3s2)OCCO4)c1	Env fusion inh 61.7 (no result: EWS-Fli inh, CFTR F508del cor, PAX8 reporter)
COc1ccc(-c2ccc3n(c2=O)C[C@@H]2[C@@H](CO)[C@H](C(=O)N(C)C)[C@H]3N2C(=O)c2cnccn2)cc1	none (no result: CFTR F508del cor, FXN GAA850 act)
COc1ccc(NC(=O)N(C)C[C@@H]2Oc3ccc(NC(=O)Nc4cccc5ccccc45)cc3C(=O)N([C@@H](C)CO)C[C@H]2C)cc1	none (no result: FXN GAA850 act, PAX8 reporter)
COc1ccc(S(=O)(=O)N2CCCCC2)cc1NC(=O)CN(Cc1ccco1)Cc1ccco1	Env fusion inh 76.2
COc1ccc(CCN2C(=O)C=CC2=O)cc1OC	PAX8 reporter 95.4
CCCCc1c(-c2ccccc2OC)ncn1C(C)c1ccccc1 (stereo not drawn)	Env fusion inh 76 (no result: FXN GAA850 act)
COc1cccc(-c2cc(-c3cccnc3)nc(N)c2C#N)c1	none
Cc1ccc(N2C(=O)NC(NC(=O)C(C)(C)C)(C(F)(F)F)C2=O)cc1C (stereo not drawn)	none (no result: CFTR F508del cor)
Cc1c(CCCl)c(Cl)n2c(nc3ccccc32)c1C#N	PAX8 reporter 86.8

Source: PubChem BioAssay
